Screening data from PubChem.
Sampled rows, rich in hits. Any-hit rate of the full collection: about 14%.
Cycloheximide cs = Cycloheximide Counterscreen for Small Molecule Inhibitors of Shiga Toxin | AID 2314, 2010 | max response, % | 12% of 300,000 active | cell reporter, cycloheximide protein synthesis inhibition counterscreen; in the data active = max response mostly above about 13%, no sharp cut-off; inactive = mostly below about 14%; note: read at 38.3 µM for the half of the compounds with a filed dose; 0% is about no effect
Giardia FBPA inh = qHTS Assay for Inhibitors of Fructose-1,6-bisphosphate Aldolase from Giardia Lamblia | purified Giardia FBPA | Potency, µM (highest dose often 59.6 µM), for the others: at the highest dose activity, negative = inhibition, actives largely listed as inhibitors | 0.71% of 290,000 active; note: potency is the fitted concentration of half-maximal effect; % is set by controls: 0 for no effect and ±100 for the full control effect; nearly all actives have a fitted effect of over 55% in size
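40 nM FBPA preincubated 10 min at RT with compound (up to 57.5 uM final), then substrate plus GAPDH/TPI/NAD/arsenate coupling and diaphorase/resazurin added. Fluorescence read after 20 min at RT, 525/598 nm.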
NS1 inh = qHTS Assay for Inhibitors of Influenza NS1 Protein Function | Potency, µM (series often up to 46.1 µM), inactives show at the highest dose activity, positive = more growth | 0.4% of 270,000 active; calls by dose curve; note: potency is the fitted concentration of half-maximal effect; actives are rising curves; nearly all actives have a fitted effect of over 50% in size
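Read-out: OD600 growth recovery of NS1-expressing budding yeast. Cells grown overnight at 30C in -URA glucose medium, washed, resuspended and diluted 1:100 in 2% galactose assay medium, pH 6.0. Same strain lacking NS1 served as positive control.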
Shiga inhibitor = A qHTS for Small Molecule Inhibitors of Shiga Toxin. Vero cells, Shiga toxin protein synthesis inhibition reporter. inhibition, % at 38.7 µM. 9.2% of 290,000 active. AID 2315, 2010; in the data active = inhibition mostly above about 28%, no sharp cut-off; inactive = mostly below about 43%; note: 0% is about no effect
LmPK inh = qHTS Assay for Inhibitors of Leishmania Mexicana Pyruvate Kinase (LmPK); Q27686; purified LmPK, Kinase-Glo ATP luminescence, 1 h; Potency, µM (titrated, usually from 57.5 µM), for inactives: top-dose activity change, negative = inhibition, usual class: inhibitors; 0.37% of 290,000 active; note: potency is the fitted concentration of half-maximal effect; % is set by controls: 0 for no effect and ±100 for the full control effect
Target sequence (Q27686 whole entry, looked up): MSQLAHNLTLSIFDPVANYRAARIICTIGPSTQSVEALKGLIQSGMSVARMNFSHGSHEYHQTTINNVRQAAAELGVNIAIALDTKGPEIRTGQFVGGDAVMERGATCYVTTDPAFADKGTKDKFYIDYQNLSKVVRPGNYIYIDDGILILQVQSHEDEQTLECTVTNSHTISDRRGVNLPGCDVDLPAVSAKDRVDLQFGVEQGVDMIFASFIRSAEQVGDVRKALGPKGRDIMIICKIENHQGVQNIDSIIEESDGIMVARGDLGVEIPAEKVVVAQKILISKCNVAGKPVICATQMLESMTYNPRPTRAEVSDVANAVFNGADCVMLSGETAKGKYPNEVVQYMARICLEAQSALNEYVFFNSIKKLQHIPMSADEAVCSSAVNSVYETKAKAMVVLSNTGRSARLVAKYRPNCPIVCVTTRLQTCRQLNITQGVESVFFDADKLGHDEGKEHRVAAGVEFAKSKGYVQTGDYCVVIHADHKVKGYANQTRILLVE
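Purified LmPK (0.1 nM) with 0.5 mM PEP and 0.1 mM ADP in imidazole buffer pH 7.2 with MgCl2/KCl, 1 h at room temperature. ATP formed was read by luciferase luminescence and normalized to no-enzyme and uninhibited controls.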
Numbers without * were called inactive; i = inactive; u = inconclusive; x = no result given; [ ] = remark or other dose. Unless noted, calls come from the whole dose curve; as a rule, active = well fitted curve in the direction sought with a large enough effect; inconclusive = small, poorly fitted or top-dose-only effect, or another doubt; inactive = no such curve, though single readings can be large; an effect the other way counts as inactive or inconclusive.

SMILES	Cycloheximide cs	Giardia FBPA inh	NS1 inh	Shiga inhibitor	LmPK inh
CCOc1ccc(C(=O)Nc2ccc3c(c2)OCCO3)cc1	34*	4%	-19%	49*	-8%
CCc1nnc(NC(=O)CSc2ccc(-c3nc4ccc(C)cc4[nH]3)cn2)s1	32*	-12%	19%	51*	-14%
Nc1ccc(S(=O)(=O)N2CCCC2)cc1Cl	2	-5%	0%	-15	2%
Cc1ccc(C(=O)NC2CCCCCC2)o1	20*	0%	-1%	40*	1%
S=C(Nc1ccc(Cl)cc1)Nc1ccc2cn[nH]c2c1	8	-18%	-9%	20	0%
O=C(CSc1cn(CCNC(=O)c2ccc3ccccc3c2)c2ccccc12)NCc1ccco1	15*	3%	18%	22	3%
Cc1cc(Cl)ccc1OCC(=O)N/N=C1\CCCc2ccccc21	0	0%	2%	8	-1%
C=CCNC(=S)N/N=C(\C)c1ccc(OC)cc1	7	-15%	-15%	-1	2%
O=C(Nc1cnccn1)c1csc2ccccc12	27*	-9%	-59%	111*	-1%
O=C(c1csnn1)N1CCC2(CCCN(c3ccc(-c4ccccc4)cc3)C2)CC1	x	-10%	x	x	x
O=C1CN(C(=O)/C=C/c2ccc(Br)cc2)CCN1	17*	8%	-1%	25	-1%
CN(C)CCCNc1cc(C(C)(C)C)nc2c(-c3ccccc3)cnn12	47*	6%	-2%	61*	2%
Cc1ccc(-n2nc3c(c2NC(=O)c2ccccc2)CS(=O)(=O)C3)cc1C	11	x	4%	26	2%
CCCN1Cc2cccc(C(=O)Nc3ccc4c(c3)OCO4)c2C1=O	-2	-5%	-23%	-7	-4%
O=C(Nc1ccc(N2CCN(C(=O)c3cccs3)CC2)c(Cl)c1)c1ccco1	8	-4%	-14%	4	-4%
Cc1ccc(C(=O)Nc2ccc(C(=O)N3CCCCC3)cc2)o1	26*	x	5%	52*	u
Cc1cccc(NCc2ccccc2OCc2ccccc2F)c1	6	0%	1%	-4	0%
CCC(=O)Nc1nc2ccc3sc(C)nc3c2s1	50*	-27%	-7%	96*	-5%
C=CCOC(=O)C(C(C)=O)C(NC(=O)OC)c1ccc(Cl)cc1 (stereo unspecified)	x	0%[12.9 µM]	x	x	x
CCN(CC)CCC[C@H](C)Nc1c2ccc(Cl)cc2nc2ccc(OC)cc12	x	-11%[21.7 µM]	x	x	x
COc1nc(-c2ccccc2)ccc1-c1noc(COc2ccccc2)n1	17	18%	-35%	24	0%
CCOC(=O)N1N=C(c2ccc(OC)cc2)CC1(O)C(F)(F)F (stereo unspecified)	42*	-1%	3%	49*	-2%
C/C(Cn1nnc([N+](=O)[O-])n1)=N\NC(=O)c1ccc(C)cc1	43*	u	27%	82*	0%
COc1ccccc1Oc1ccc2c(c1)C(=O)N(CC1CCCO1)C2=O (stereo unspecified)	37*	2%	-4%	46*	2%
CCC(=O)Nc1cccc(NC(=S)NC(=O)c2cc3ccccc3o2)c1	35*	-6%	x	72*	2%
SMILES	Cycloheximide cs	Giardia FBPA inh	NS1 inh	Shiga inhibitor	LmPK inh
O=C(CSc1nnnn1-c1cccc(O)c1)NC1CC1	-2	7%	4%	-4	-1%
COc1ccc(CCNC(=O)C(C)n2nc(C)n3c(cc4occc43)c2=O)cc1OC (stereo unspecified)	1	x	-4%	1	-3%
Cc1cc(C(=O)Nc2sc(C)c(-c3ccc(F)cc3)c2C(N)=O)no1	62*	-4%	5%	84*	0%
Cc1cc(C(=O)COc2cccnc2[N+](=O)[O-])c(C)n1Cc1ccco1	14	u	2%	10	1%
COc1ccc(-c2nnn(CC(=O)NCc3ccccc3)n2)cc1OC	5	0%	4%	10	1%
Cc1cc(C)cc(OCc2ccc(C(=O)O)o2)c1	9.3*	u	-16%	27	2%
Cn1cccc1C(=O)N1CCC[C@@]2(CCN(c3ncccn3)C2)C1	x	5%	x	x	x
O=C(O)C1CC=CCC1C(=O)Nc1ccc(F)c(F)c1 (stereo unspecified)	-4	9%	2%	-7	2%
CCCN1CCC(=O)N(CCSc2ccc(C)cc2)CC1	38*	6%	-8%	53*	-5%
COc1ccc(NC(=O)CN2C(=O)NC3(CCCC3)C2=O)cc1Cl	-2	-2%	5%	23	-2%
O=C(Nc1ccc(S(=O)(=O)Nc2cnc3ccccc3n2)cc1)c1ccc([N+](=O)[O-])cc1Cl	-1	-21%	8%	-6	-3%
CN(Cc1cccc(-n2cccn2)c1)C(=O)CCc1nnc(C2CCCCC2)o1	40*	-1%	-3%	55*	2%
O=C(CCN1CCCCC1)c1csc2ccccc12	x	x	-17%	x	x
CCOC(=O)C1=C(Cc2ccc(OC)cc2)C(=O)c2ccccc2C1=O	27*	1.4µM*	-91%	23	-17%
O=C(Nc1nc(-c2ccc3c(c2)OCO3)cs1)C1COc2ccccc2O1 (stereo unspecified)	16*	2%	u	-21	1%
C/C(=N\NC(=O)c1ccccc1O)c1ccc(NC(=O)Cc2ccccc2)cc1	29*	x	-13%	41*	-1%
O=C(Nc1ccc2c(c1)OCCO2)NC12CC3CC(CC(C3)C1)C2	49*	-15%	-36%	108*	2%
COc1ccc(-n2c(SCC#N)nc3c(sc(=S)n3-c3ccccc3)c2=O)c(OC)c1	11	2%	14%	-7	-4%
Cc1ccc(NC(=S)c2ccccc2)cc1	35*	-11%	-2%	14*	2%
COc1ccc(NC(C)=O)c(C)c1	-3	1%	x	-10	12%
CC#CCN1c2ccccc2[C@]23C[C@@H](C(=O)OC)N(C(=O)CC(C)C)C2=NC(C(=O)OC)=C(C(=O)OC)[C@H]13	x	3%[12.9 µM]	x	x	-2%[11.5 µM]
O=C(NCC1OCCCN1S(=O)(=O)c1cc(F)ccc1F)C(=O)NC1CCCCCC1 (stereo unspecified)	15*	-1%	x	6	0%
Cc1ccccc1CSCC(=O)NCCSc1ccccn1	22*	0%	x	33	15%
CCS(=O)(=O)N1Cc2ccccc2CC1C(=O)Nc1ccc(OC)cc1 (stereo unspecified)	35*	2%	x	48	2%
Cc1ccc(C(=O)COC(=O)COc2ccccc2C)cc1	3	x	3%	-19	-14%
O=C(Nc1ncc(Cc2ccccc2Cl)s1)C1CCCO1 (stereo unspecified)	54*	-3%	-1%	49*	-2%
CC(CNC(=O)CCS(=O)(=O)c1cc2c(cc1Cl)NC(=O)CO2)c1ccccc1 (stereo unspecified)	-3	0%	1%	3	2%
Cc1cccc(C(=O)Nc2cccnc2Cl)c1	12*	-6%	4%	16	-4%
O=C(Nc1ccccc1)Nc1ccccc1-n1ccnc1	8	1%	4%	17	0%
Clc1ccc2c(N/N=C/c3ccc(Br)cc3)ccnc2c1	9	-6%	-22%	21	-5%
